Shown are actives, neighbours in structure and some others; about 18% of the full set was active somewhere.
DT40 TDP1 no CPT – qHTS for Inhibitors of human tyrosyl-DNA phosphodiesterase 1 (TDP1): qHTS in cells in absence of CPT. DT40 Tdp1-/- hTDP1 cells, no CPT, ATP luminescence, 48 h. Potency, µM (series often up to 46.2 µM), for the others: top-dose activity change, negative = growth inhibition, most hits filed as inhibitors. AID 686978, 2013. 420,000 tested, 15% active; also: nearly all actives have a fitted effect of over 55% in size
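Chicken DT40 Tdp1-/- cells complemented with human TDP1, screened without camptothecin (DMSO vehicle only), 400 cells/well. Compounds pin-transferred, cells incubated at 37 °C for at least 48 hr. Growth read as ATP-dependent luminescence (CellTiter-Glo, 30 min at RT).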
DT40 TDP1 CPT – qHTS for Inhibitors of human tyrosyl-DNA phosphodiesterase 1 (TDP1): qHTS in cells in presence of CPT; chicken DT40 Tdp1-/-;hTDP1 cells + 20 nM CPT, ATP luminescence, 48 h; Potency, µM (series often up to 46.2 µM), for the others: top-dose activity change, negative = growth inhibition, hits mostly inhibitors; 420,000 tested, 12% active; also: nearly all actives have a fitted effect of over 55% in size
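Cell growth measured by CellTiter-Glo luminescence after a minimum 48 h, 37 C compound exposure with 20 nM CPT in Tdp1-knockout DT40 cells stably expressing hTDP1, seeded 400/well; qHTS titration format.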
TDP1 block – qHTS Assay for Inhibitors of Tyrosyl-DNA Phosphodiesterase (TDP1). AID 485290, 2010. 350,000 tested, 0.28% active. Potency, µM (titrated, usually from 130 µM), for inactives: at the highest dose activity change, negative = inhibition, usual class: inhibitors. Tyrosyl-DNA phosphodiesterase 1 (Homo sapiens), Q9NUW8. recombinant TDP1, AlphaScreen DNA substrate cleavage; also: nearly all actives have a fitted effect of over 40% in size
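Tdp1 1 nM final; 15 min RT w/ cpd; substrate 15 nM, 5 min; beads 10 ug/ml, 10 min; AlphaScreen read. Neg ctrl: no enzyme.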
PLK1 PBD block – qHTS for Inhibitors of PLK1-PDB (polo-like kinase 1 - polo-box domain): Primary Screen; Serine/threonine-protein kinase PLK1 (Homo sapiens), P53350; Plk1 PBD binding of FITC phosphopeptide, fluorescence polarization; Potency, µM, inactives show max response, negative = inhibition, usual class: inhibitors; 360,000 tested, 2.8% active; also: series mostly up to about 57 µM; nearly all actives have a fitted effect of over 65% in size
VDR inhibitor – Inhibitors of the vitamin D receptor (VDR): qHTS; Vitamin D3 receptor (Homo sapiens), P11473; VDR-SRC2-3 peptide fluorescence polarization, 2 h; Potency, µM, for the others: max response, negative = inhibition, hits mostly inhibitors; 400,000 tested, 0.93% active; AID 504847, 2011
Target sequence (P11473 whole entry, looked up): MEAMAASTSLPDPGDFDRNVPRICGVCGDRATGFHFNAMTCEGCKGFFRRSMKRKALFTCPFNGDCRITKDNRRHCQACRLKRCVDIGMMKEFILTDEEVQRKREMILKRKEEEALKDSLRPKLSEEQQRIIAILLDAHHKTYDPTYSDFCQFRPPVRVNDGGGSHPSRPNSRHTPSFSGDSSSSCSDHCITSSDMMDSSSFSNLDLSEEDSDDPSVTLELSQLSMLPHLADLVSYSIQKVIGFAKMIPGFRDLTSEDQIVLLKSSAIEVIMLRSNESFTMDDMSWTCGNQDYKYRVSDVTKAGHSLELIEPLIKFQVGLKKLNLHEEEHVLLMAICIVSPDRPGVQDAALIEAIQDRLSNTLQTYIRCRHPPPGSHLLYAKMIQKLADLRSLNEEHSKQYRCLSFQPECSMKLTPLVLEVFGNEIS
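Reagent solutions, kept cold and dark, are dispensed first; compounds are then pinned in at 23 nl, plates briefly spun, and incubated 2 h at ambient temperature. Inhibition of VDR–SRC2-3 peptide binding is read by fluorescence polarization.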
GCN5L2 inh – qHTS Assay for Inhibitors of GCN5L2; AID 504327, 2011; Histone acetyltransferase KAT2A (Homo sapiens), Q92830; GCN5L2 HAT assay, ThioGlo1 CoA-SH fluorescence; Potency, µM (highest dose often 58.9 µM), for the others: at the highest dose activity change, negative = inhibition, actives largely listed as inhibitors; 390,000 tested, 0.21% active
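Free CoA generated was detected with ThioGlo1 (50uM) fluorescence at Ex340nm/Em540nm, read immediately and after 20 min at room temperature. Enzyme, 20 nM in HEPES pH 7.5 buffer, saw compounds 15 min before adding 75uM H3(1-25) peptide and 70uM acetyl-CoA.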
Numbers without * were called inactive; ? = inconclusive; . = no result shown; [ ] = remark or other dose. Calls follow the shape of the dose curve; as a rule, active = well fitted curve in the direction sought with a large enough effect; inconclusive = small, poorly fitted or top-dose-only effect, or another doubt; inactive = no such curve, though single readings can be large; an effect the other way counts as inactive or inconclusive. % is scaled to controls: 0 for no effect and ±100 for the full control effect; potency is read from the fitted curve at half-maximal effect.

SMILES	DT40 TDP1 no CPT	DT40 TDP1 CPT	TDP1 block	PLK1 PBD block	VDR inhibitor	GCN5L2 inh
CC(=O)Nc1ccc(S(=O)(=O)N2CCCc3ccccc32)cc1	9.2µM*	6.5µM*	4%	-1%	6%	-6%
O=[N+]([O-])c1ccc(/C=N/Nc2nc(N3CCCCC3)nc(N3CCCCC3)n2)cc1	16µM*	?	5%	-5%	-24%	3%
CCC(=O)OCC(=O)N=c1sccn1Cc1ccccc1Cl	-5%	-2%	4%	2%	-20%	-3%
COC(=O)c1cc2sc(Cl)cc2n1CC(=O)Nc1cccc(SC)c1	-27%	-29%	2%	-4%	-3%	-1%
Cc1nn(Cc2ccccc2Cl)c2sc(C(=O)Nc3ccccc3N3CCOCC3)cc12	?	10µM*	3%	-7%	10%	-12%
CCN(C(=O)COC(=O)c1cccc(S(=O)(=O)NCc2ccccc2)c1)c1ccccc1	?	?	-8%	-6%	-6%	-2%
Oc1ccccc1CNCC12CC3CC(CC(C3)C1)C2	?	?	.	0%	-6%	16%
CC(C)C(=O)Nc1ccc(-c2nc3ccccc3c(=O)o2)cc1	10%	-6%	2%	-2%	7%	2%
COc1ccccc1NC(=O)Cn1c(=O)n(CC2CCC(C(=O)NCCc3ccccc3)CC2)c(=O)c2ccccc21 (stereo not given)	?	18µM*	-2%	.	13%	-10%
O=C(CCSc1nnc2ccc3ccccc3n12)Nc1ccc(F)cc1	?	?	-5%	30µM*	0%	-10%[0.501 µM]
COc1ccc(OC)c(-c2nc(C(N)=O)c3[nH]c(=O)n(-c4ccc(F)cc4)c3n2)c1	-7%	-18%	1%	4%	-23%	0%
CCCC/C=C/[C@@H](c1ccccc1)C1COC(=O)CC1O (stereo not given in full)	.	.	7%	.	-9%	.
CCc1ccc(NC(=O)CNC(=O)[C@@H]2Cc3ccccc3CN2)cc1	5%	-8%	4%	?	-11%	-18%
COc1ccc2[nH]cc(CCN=C(NC(=O)c3ccccc3F)Nc3nc(C)cc(C)n3)c2c1	.	.	6%	.	0%	2%
O=C(CC12CC3CC(CC(C3)C1)C2)N/N=C/c1ccc([N+](=O)[O-])o1	23µM*	9.2µM*	-1%	-23%	4%	?
O=C(COC(=O)c1ccc[nH]c1=O)NC1CCCCC1	19%	-14%	.	1%	-3%	-1%
Cc1nc(CS(=O)c2ccc(Cl)cc2)cc(NCc2ccc(Cl)cc2Cl)n1 (stereo not given)	21µM*	15µM*	3%	-7%	-21%	2%
COc1ccc(C(=O)NC2CCCc3ccccc32)cc1[N+](=O)[O-] (stereo not given)	3.7µM*	5.2µM*	0%	-2%	3%	0%
CCOC(=O)c1[nH]c(C)c(C(=O)NCc2ccc(Cl)cc2)c1C	-17%	?	4%	-1%	-1%	1%
CN(C)c1ccc(-c2c(-c3ccc4c(c3)OCO4)noc2-c2ccsc2)cn1	?	?	.	-4%	-14%	-10%
CC(=O)OCC(NC(=O)C1CCCN1C(=O)OC(C)(C)C)C1OC(n2cc(F)c(=O)[nH]c2=O)C(OC(C)=O)C1OC(C)=O (stereo not given)	.	.	0%	.	-11%	.
COc1ccc([N+](=O)[O-])cc1NS(=O)(=O)c1ccc(C)cc1	?	-17%	4%	-3%	11%	-11%
CC(C)(C)c1ccc(-c2nc(NC(=O)CSc3ncnc4sc5c(c34)CCCC5)ns2)cc1	4.1µM*	?	5%	.	7%	-6%
Cc1ccc2c(c1)C(c1ccc(N3CCOCC3)cc1)=NNC(c1cccs1)=N2	?	?	2%	1%	14%	-10%
CCOc1ccc(NC(=O)CSc2cn(CC(=O)N3CCCCCC3)c3ccccc23)cc1	?	23µM*	5%	.	2%	-6%
SMILES	DT40 TDP1 no CPT	DT40 TDP1 CPT	TDP1 block	PLK1 PBD block	VDR inhibitor	GCN5L2 inh
COc1ccc(Nc2cc(C(=O)NCCCN3CCN(c4ccc(OC)cc4)CC3)c3ccccc3n2)cc1	8.2µM*	8.2µM*	10%	.	14%	-5%
O=C(Nc1ccc(F)cc1F)c1ccc(-n2cnc3cccnc32)cc1	.	.	8%	.	13%	-1%
CSc1ncccc1C(=O)Nc1nccs1	1%	4%	-5%	4%	4%	-5%
Cc1ccc(Cn2c(=O)c3cccnc3n(CC(=O)Nc3cccc(C(F)(F)F)c3)c2=O)cc1	16µM*	?	-2%	-15%	1%	0%
CCCCNC(=O)c1cn(C)c2ccc(S(=O)(=O)N3CC(C)CC(C)C3)cc2c1=O (stereo not given)	11%	?	4%	0%	-3%	-5%
Nc1nc(O)c2ncn([C@H]3CC[C@@H](CO)O3)c2n1	?	?	4%	.	13%	-1%
CCCN1C(=O)/C(=C/C=C2\N(CC)c3ccccc3C2(C)C)SC1=S	13µM*	?	8%	0%	-7%	-6%
CC(C)(C)NC(=O)C(c1cc2ccccc2o1)n1c(-c2ccc(-c3ccccc3)cc2)nc2ccccc21 (stereo not given)	?	16µM*	.	-2%	.	.
CC(=O)Nc1ccc(N2CCN(C(=O)c3cccs3)CC2)cc1	6%	5%	0%	3%	-5%	2%
O=C1N/C(=N\N=C\c2cccs2)SC1Cc1cccc(Cl)c1 (stereo not given)	10µM*	12µM*	-5%	2%	15%	-2%
c1ccc(CN2CCC3CC2c2cc(N4CCCCC4)ccc23)cc1 (stereo not given)	?	?	.	-5%	.	.
Cc1ccc(NCCC(=O)c2ccc(Br)cc2)cc1	?	?	3%	-6%	-15%	4%
Cc1cccc(C)c1N=C1NN=C(c2ccccc2F)CS1	21µM*	21µM*	3%	1%	-7%	-2%

High-throughput results deposited in PubChem BioAssay by National Center for Advancing Translational Sciences (NCATS).
